MEKK3 PB1 HTS: MEKK3-MEK5 PB1 interaction, increase or decrease | Q99759 | bead-based flow cytometry, Alexa488-MEK5 binding to MEKK3; actives lie on both sides; 0 = blocked by unlabeled MEK5, 100 = vehicle | binding response (% of control), % at 10 µM | 290,000 compounds, 1.4% hits | AID 1529;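 active = binding response more than 3 SD above or below the average of its plate-row segment, actives on both sides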;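 note: Alexa488 bead fluorescence after subtracting the streptavidin-only scavenger bead signal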
MEKK2 WT-MEK5: raises or lowers MEK5 binding to wildtype human MEKK2 PB1 domain. binding response (% of control), % at 10 µM. Q9Y2U5. bead flow cytometry, Alexa488-MEK5 binding to MEKK2 WT; actives lie on both sides. 290,000 compounds, 1.1% hits; in the data active = binding response below about 67% or above about 130%
MEKK2 mut-MEK5: signal of MEK5 binding to mutant human MEKK2 PB1 domain | bead flow cytometry, Alexa488-MEK5 binding to MEKK2 mutant | percent response, % at 10 µM | 290,000 compounds, 0.35% hits; in the data active = percent response above about 24%, passing the limit was not always enough
VLA-4 inh: inhibition in a human VLA-4 binding assay; P13612; VLA-4 expressing cells, ligand binding flow cytometry; inhibition, % (about 7 µM as worked out from the volumes in the protocol); 330,000 compounds, 0.2% hits; in the data active = inhibition above about 50%
Target sequence (P13612 whole entry, looked up): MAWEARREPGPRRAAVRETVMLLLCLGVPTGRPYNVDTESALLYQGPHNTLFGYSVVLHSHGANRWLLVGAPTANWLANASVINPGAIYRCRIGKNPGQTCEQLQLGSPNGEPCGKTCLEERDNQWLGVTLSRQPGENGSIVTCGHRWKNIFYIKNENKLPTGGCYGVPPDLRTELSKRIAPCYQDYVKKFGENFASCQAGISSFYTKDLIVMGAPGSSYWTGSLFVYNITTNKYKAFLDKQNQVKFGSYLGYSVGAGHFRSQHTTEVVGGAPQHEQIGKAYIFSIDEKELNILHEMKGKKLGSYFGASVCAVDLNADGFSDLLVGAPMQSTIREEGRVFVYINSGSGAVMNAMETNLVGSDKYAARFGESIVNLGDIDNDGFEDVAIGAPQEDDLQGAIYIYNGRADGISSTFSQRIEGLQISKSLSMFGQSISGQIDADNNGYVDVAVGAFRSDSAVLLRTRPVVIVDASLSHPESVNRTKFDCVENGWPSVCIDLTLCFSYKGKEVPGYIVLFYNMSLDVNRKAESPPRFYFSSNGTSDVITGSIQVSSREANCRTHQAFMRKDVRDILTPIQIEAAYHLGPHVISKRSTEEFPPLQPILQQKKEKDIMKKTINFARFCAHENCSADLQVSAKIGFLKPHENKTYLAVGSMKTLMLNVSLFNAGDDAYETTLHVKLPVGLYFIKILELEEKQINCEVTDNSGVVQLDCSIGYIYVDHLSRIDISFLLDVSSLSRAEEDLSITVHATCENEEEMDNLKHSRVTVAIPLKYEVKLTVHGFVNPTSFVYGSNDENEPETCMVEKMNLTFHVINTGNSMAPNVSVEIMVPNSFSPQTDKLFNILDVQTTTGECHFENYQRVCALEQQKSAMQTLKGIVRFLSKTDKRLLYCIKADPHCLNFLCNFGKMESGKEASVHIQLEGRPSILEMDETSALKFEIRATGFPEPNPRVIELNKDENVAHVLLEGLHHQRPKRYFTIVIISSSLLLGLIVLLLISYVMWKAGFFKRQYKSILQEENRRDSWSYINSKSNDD
MEKK2wt confirm: raises or lowers MEK5 binding to wildtype human MEKK2, retest; shares compounds with MEKK3 PB1 HTS; bead flow cytometry, Alexa488-MEK5 binding to MEKK2 WT; actives lie on both sides; binding response (% of control), % at 10 µM; 5,900 compounds, 2.4% hits; in the data active = binding response below about 16% or above about 210%; inactive = in between
MEKK2mut-MEK5: signal of MEK5 binding to mutant human MEKK2, retest; shares compounds with MEKK3 PB1 HTS; bead flow cytometry, Alexa488-MEK5 binding to MEKK2 mutant; percent response, % at 10 µM; 5,900 compounds, 2% hits; AID 1893; in the data active = percent response mostly above about 71%, no sharp cut-off; inactive = mostly below about 38%;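 note: higher means compound restores mutant binding toward wildtype level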
MEKK3 confirm: confirmation of inhibitors of MEK5 binding to human MEKK3; binding response (% of control), % at 10 µM; 5,900 compounds, 1.8% hits; bead flow cytometry, Alexa488-MEK5 binding to MEKK3; hits give low values; AID 1894; shares compounds with MEKK3 PB1 HTS;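 active = binding response below 72% of control, or above a set upper limit, though filed actives all read lower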;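 note: 100% = DMSO only wells and 0% = binding blocked by excess unlabeled MEK5; lower values mean stronger disruption of MEK5 binding to MEKK3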
* hit, by the source's call; i = inactive; · = not tested or not shown; [ ] = remark or other dose. Only some compounds are listed: those with a hit (about 2.2% of all), similar ones and a draw of the others.

SMILES	MEKK3 PB1 HTS	MEKK2 WT-MEK5	MEKK2 mut-MEK5	VLA-4 inh	MEKK2wt confirm	MEKK2mut-MEK5	MEKK3 confirm
CC1(C)SC(=S)N(NC(=O)Nc2ccccc2)C1N(O)C(=O)Nc1ccccc1 (configuration not stated)	103	96	1	24	·	·	·
O=C(NP(=O)(N1CCCC1)N1CCCC1)C1=C(N2CCOCC2)/C(=C/c2cccc([N+](=O)[O-])c2)CC1	104	100	0	-1	·	·	·
CCc1cc2cc(C(=O)N3CCN(c4ccccc4)CC3)sc2s1	105	109	5	-3	·	·	·
CCC(=O)Nc1ccccc1C(=O)OCC(=O)c1cccc2ccccc12	68*[inhibitor]	79	-11	2	99	-9	100
CN(CC(=O)O)S(=O)(=O)c1ccc(F)cc1	97	101	6	8	·	·	·
CCN(CC)c1ccc(C=Nc2ccc(C)cc2)c(O)c1	95	69*[inhibitor]	-6	-6	84	-15	92
CC(C)Oc1ccc(CNCC2(O)CCOC(C)(C)C2)cc1 (configuration not stated)	101	99	-3	-6	·	·	·
CCN1CCN(Cc2ccc(NC(=O)c3cc(NC(=O)c4cncc(-c5cccs5)c4)cc(OC)c3)cc2C(F)(F)F)CC1	118	362*	133*	11	245*	193*	113
C/C(=N\NC(=O)COc1ccc(C(C)(C)C)cc1)c1ccc2c(c1)OCCO2	110	113	21	13	·	·	·
Cc1ccc(C)c(NC(=O)CCN2CCCC(C)C2)c1 (configuration not stated)	102	101	-7	-1	·	·	·
CN(C)CCN1CCc2ccccc21	100	144*	11	14	152	38	97
CC1CCC(NC(=O)c2ccc(/C=C3\Oc4ccccc4N(C)C3=O)cc2)CC1 (configuration not stated)	139*	111	2	·	99	2	102
CC(C)CC(=O)N=C1SC2CS(=O)(=O)CC2N1Cc1ccccc1 (configuration not stated)	195*	114	1	-4	97	-8	98
Clc1cccc(Nc2nc(-c3cccnc3)cs2)c1	·	154*	·	6	103	-1	102
Cc1ccc2c(c1)N(C(C)C(=O)NCc1ccc3c(c1)OCO3)C(=O)CO2 (configuration not stated)	30*[inhibitor]	29*[inhibitor]	-14	1	130	12	107
O=C1NC2(C=Cc3c(ccc4ccccc34)O2)Oc2ccccc21 (configuration not stated)	2.0*[inhibitor]	2.0*[inhibitor]	-17	-2	91	-2	96
COc1ccc(NC(=O)c2nc[nH]c2C(=O)NCC(=O)OC(C)(C)C)cc1	50*[inhibitor]	54	4	4	104	2	101
COc1ccc(CC(=O)OCC(=O)Nc2cccc(Cl)c2)cc1	102	94	-4	11	·	·	·
Cc1csc(=O)n1CCC(=O)OCC(=O)Nc1cc([N+](=O)[O-])ccc1Cl	·	·	·	-13	·	·	·
COc1ccc(CCC(=O)Nc2cc(Cl)ccc2N2CCN(C)CC2)cc1	101	117	25*	0	124	14	108
O=C(O)CNC(=S)NCc1ccccc1	101	103	0	5	·	·	·
N#Cc1c(C(F)(F)F)cc(-c2ccccc2)[nH]c1=O	127*	122	4	-14	106	5	107
COc1ccc(OC)c(-c2nc(C(=O)NC3CCN(Cc4ccccc4)CC3)cc3c2[nH]c2ccccc23)c1	104	146*	24*	13	153	40	111
COc1cccc(NC(=O)C2CCCO2)c1 (configuration not stated)	105	104	1	10	·	·	·
CCOc1ccc2[nH]cc(C(=O)NCCCN3CCOCC3)c(=O)c2c1	92	91	-10	-4	·	·	·
SMILES	MEKK3 PB1 HTS	MEKK2 WT-MEK5	MEKK2 mut-MEK5	VLA-4 inh	MEKK2wt confirm	MEKK2mut-MEK5	MEKK3 confirm
O=C(CS(=O)(=O)c1ccccc1)NCc1ccccc1	103	109	5	10	·	·	·
CC(C#N)N1CCN(S(=O)(=O)c2ccc3c(c2)CCC3)CC1 (configuration not stated)	·	·	·	11	·	·	·
Cc1nc2ccccc2c(=O)n1/N=C/C=C/c1ccccc1	102	97	0	2	·	·	·
COC(=O)CCC(=O)OC1(C)C(=O)C2=CN(C3CC3)C(c3ccc(OC)cc3)=CC2=C(Br)C1=O (configuration not stated)	87	2.0*[inhibitor]	-2	18	93	2	94
C#C[C@]1(O)CC[C@H]2[C@@H]3[C@H](C)CC4=C(CCC(=O)C4)[C@H]3CC[C@@]21C	111	111	5	11	·	·	·
CCCNC(=O)c1onc(CSc2ccc(F)cc2)c1C(=O)NCC1CC1	·	·	·	-1	·	·	·
Cc1cccc2sc(N(CCCN(C)C)C(=O)COc3ccc(Cl)cc3)nc12	105	191*	53*	-1	168	28	106
COc1ccc(NS(=O)(=O)c2cccc3cccnc23)cc1	72*[inhibitor]	89	-2	-7	107	6	107
CC1CN(C(=O)c2ccc(NS(=O)(=O)c3ccc(F)cc3)cc2)CC(C)O1 (configuration not stated)	105	112	8	1	·	·	·
COc1cccc(Nc2ncccc2C(=O)Nc2ccccc2)c1	129*	127	6	-27	105	6	102
COc1ccc(-c2nnc(SCc3nnc(-c4cccs4)o3)n2CC2CCCO2)cc1 (configuration not stated)	49*[inhibitor]	91	-2	-12	106	5	102
C=CCNC(=O)c1c(Cl)cnn1-c1ccc(C)cc1	99	96	-4	1	·	·	·
CCOc1ccc2nc(NCCCNS(=O)(=O)c3ccc(C)cc3)c(C#N)cc2c1	130*	94	4	-5	97	0	105
CCN(CC)Cc1ccccc1CNC(=O)c1cccc(S(=O)(=O)Nc2ccc3c(c2)OCO3)c1	·	·	·	10	·	·	·
COc1cc2nc(SCc3ccc(Cl)cc3Cl)n(Cc3cccs3)c(=N)c2cc1OC	90	90	-5	1	·	·	·
Cc1ccc(CN(C)C(=O)C2CCC(=O)N(C3CCCCCC3)C2)cc1 (configuration not stated)	96	99	5	-8	·	·	·
CN(C(=O)CSc1nnc(-c2c[nH]c3ccccc23)n1C1CC1)C1CCS(=O)(=O)C1 (configuration not stated)	·	·	·	-7	·	·	·
Cc1ccc(CSc2nncn2-c2ccccn2)cc1	107	101	8	7	·	·	·
CC1CCCC(NC(=O)CCNC(=O)c2ccccc2Cl)C1C (configuration not stated)	·	·	·	-2	·	·	·
COc1ccc(C(=O)NC2CCCc3c2cnn3-c2cc(F)cc(F)c2)c(OC)c1OC (configuration not stated)	100	100	1	5	·	·	·
COc1ccc(NC(=O)N2CCN(c3ccc([N+](=O)[O-])cc3)CC2)cc1OC	45*[inhibitor]	56	-13	6	87	-2	80
Cc1ccc(S(=O)(=O)N2C=CC(C(F)(F)F)=NCC2)cc1	1.0*[inhibitor]	1.0*[inhibitor]	-21	-2	97	-6	97
O=c1cc(NS(=O)(=O)c2ccccc2)nc(SCc2ccc(Cl)cc2)[nH]1	129*	105	1	8	98	-9	99
